Results reported in PubChem BioAssay AID651702 (NMMLSC, 2012).
Several values for one entry are separate records, joined by “and”; a condition that tells them apart may be missing. Identical values can stand only once. Screen size: about 360,000 compounds; about 2,400 (0.67%) were called active. This is one part of a sample in which actives are shown more often than they occur.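 How the source made its calls: active means inhibition above about 55% (limit read from the data); inconclusive means no clear call, values can overlap the other calls; inactive means the rest.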

Test: LAMP-1 surface exposure blockers, TALL-104 cells – cell-based, flow cytometry, MLPCN library, primary screen (AID 651702)
Conditions: TALL-104 LAMP-1 surface exposure, at 10 µM, stronger effect = higher value, cells stimulated with thapsigargin and PMA

Compound | inhibition
Cc1cc(C)cc(NC(=O)c2cccc(NC(=O)C3C4CC5OC(=O)C3C5C4)c2)c1 (stereo not drawn) | -3.6% (inactive)
Cc1ccc(S(=O)(=O)NC(C(=O)N2CCOCCOCCOCCOCC2)c2ccccc2)cc1 (stereo not drawn) | -7% (inactive)
OC(COCC1COc2ccccc2O1)CN1CCN(c2ccc(F)cc2)CC1 (stereo not drawn) | -15.5% (inactive)
Cc1cc2oc(=O)cc(CN(C)Cc3ccc(OC(F)F)cc3)c2cc1Cl | 76.8% (active)
CC(C)(C)NS(=O)(=O)CC12CCC(CC1=O)C2(C)C (stereo not drawn) | -2.4% (inactive)
COc1ccc(-c2[nH]ncc2CN(C)Cc2c(C)n[nH]c2C)c(OC)c1 | -1.2% (inactive)
COc1cc(OC)cc(-c2c(-c3ccc(F)cc3)c3cc(-c4ccc5cc[nH]c5c4)ccc3n2C)c1 | -0.5% (inactive)
COc1ccc(-c2cn[nH]c2-c2ccc(OC)cc2)cc1 | 65.6% (active)
CC(C)CCN1CCN=C1N(C)C | -1.5% (inactive)
Cc1cnc(C(=O)OCC(=O)NCCCc2ccccc2)cn1 | -0.1% (inactive)
Cn1sc(=O)c2cc(S(=O)(=O)NC3CC3)ccc21 | 100% (active)
O=C(CSc1ccccc1)Nc1nnc(/C=C/c2ccccc2)s1 | -0.2% (inactive)
Cn1c(=O)c([N+](=O)[O-])c(Oc2ccccc2)c2ccccc21 | -0.7% (inactive)
CCn1c(-c2ccoc2C)n[nH]c1=S | 0.6% (inactive)
CCOc1ccc(CCNC(=O)C2CCN(c3ccc(N4CCOCC4)nn3)CC2)cc1OCC | -0.7% (inactive)
CCCC(=O)NC(=S)Nc1ccc(CN2CCOCC2)cc1 | -6.2% (inactive)
Cc1ccc(NC(=O)Nc2cc(-c3ccccc3)nn2C)cc1Cl | 3% (inactive)
CC(CCc1ccc(O)cc1)NCc1ccc(Cl)cc1Cl (stereo not drawn) | 3.5% (inactive)
CCOC(=O)C1C(C)C(C(C)(C)C)N(S(=O)(=O)c2ccc(C)cc2)C1c1ccccc1 (stereo not drawn) | -9.6% (inactive)
COC(=O)COc1ccc(C2NC(=O)NC(C)=C2C(=O)NCc2ccccc2)cc1OC (stereo not drawn) | -3.7% (inactive)
O=C(O)Cc1csc(-c2cccc(Oc3ccccc3)c2)n1 | -3.1% (inactive) and -3.3% (inactive)
COc1ccc(OC)c(NC(=O)CN(C)CCOc2ccc(Br)cc2)c1 | 93.7% (active)

Compound | inhibition
COc1ccc(CN(C)C(=O)c2cc(-c3ccc(C)cc3C)nc3ccccc23)c(OC)c1OC | 19.4% (inactive)
O=C(Nc1ccc(C(=O)O)cc1)/C(=C\c1ccccc1)NC(=O)c1ccc(Br)cc1 | 9.3% (inactive)
COc1ccc(NS(=O)(=O)c2cc(NC(=O)CC(=O)c3ccc([N+](=O)[O-])cc3)ccc2C)cc1 | -16.7% (inactive)
CCOC(=O)CSc1nc2c(sc(=S)n2CCc2ccccc2)c(=O)n1Cc1ccco1 | 55.7% (active)
Cc1ccc(OCCC(=O)OCC(=O)N2c3ccccc3NC(=O)C2(C)C)cc1 | 3.1% (inactive)
O=C(CNCc1ccc(Cl)cc1)Nc1cccc(C(=O)O)c1 | 2.8% (inactive)
CCOc1cc(/C=N/NC(=O)c2c(C)nc3ccc(Cl)cn23)ccc1O | 3.8% (inactive)
CCCNC(=O)C[C@@H]1CC[C@@H]2[C@H](COC[C@H](O)CN2C(=O)c2cc(Cl)cc(Cl)c2)O1 | -2.9% (inactive)
COc1ccc(C(O)C(O)(C(=O)OC(C)C)c2ccc(C)cc2)cc1 (stereo not drawn) | -2.2% (inactive)
CSc1ncccc1C(=O)OCC(=O)N1CCOCC1 | 0.7% (inactive)
CCN1C(=O)[C@H]2[C@@H](c3ccc(SC4CCCCC4)c(OC)c3)N[C@@](Cc3ccccc3)(C(=O)OC)[C@H]2C1=O | -2.9% (inactive)
OCCn1c(-c2ccccc2)csc1=Nc1ccccc1 | -1.3% (inactive)
CC1CN(C2CCN(C(=O)COc3ccccc3)CC2)CC(C)O1 (stereo not drawn) | -2.5% (inactive)
CCOC(=O)C1(C)CCCN(C(=O)c2ccc(F)c(Cl)c2)C1 (stereo not drawn) | 71.1% (active)
CCOC(=O)C1(C)CCCN(C(=O)c2cccc(Cl)c2)C1 (stereo not drawn) | 1.7% (inactive)
COCCc1nn2c(=O)cc(COC(=O)c3cc(OC)c(OC)c(OC)c3)nc2s1 | -0.5% (inactive)
CC(Nc1nc(C(F)(F)F)nc2ccccc12)c1cccs1 (stereo not drawn) | -9.6% (inactive)
OCCNCCOc1ccc(Cl)c(Cl)c1 | 6.6% (inactive)
CCOC(=O)C1(CCOc2ccccc2)CCN(Cc2cc(OC)c(O)cc2Cl)CC1 | 84.5% (active)
C=CCn1c(SCc2csc(C)n2)nc2scc(-c3ccc(C)o3)c2c1=O | 62.3% (active)
COc1ccc(C)cc1NC(=O)C(OC(=O)c1cccc(S(=O)(=O)N(C)c2ccccc2)c1)c1ccccc1 (stereo not drawn) | 0.3% (inactive)
COc1ccc2[nH]c(=O)c(C3c4cc(OC)c(OC)cc4CCN3C(=O)c3ccco3)cc2c1 (stereo not drawn) | -2.2% (inactive)

Compound | inhibition
CCn1nc(C(=O)NNS(=O)(=O)c2cc(/C=C/C(=O)O)cc(OC)c2OC)c2ccccc2c1=O | 1.1% (inactive)
CCOC(=O)C1(Cc2cccc(OC)c2)CCN(C(C)COC)CC1 (stereo not drawn) | -0.5% (inactive)
Oc1ccccc1-c1cc(-c2ccc(Cl)cc2)n[nH]1 | 92.9% (active)
CCOc1ccc(NS(=O)(=O)c2ccc(C(=O)NCC(c3ccccc3OC)N3CCCC3)cc2)cc1 (stereo not drawn) | -1.8% (inactive)
CCCCCn1nnnc1-c1nc2cc3ccccc3cc2[nH]c1=O | 56.3% (active)
COC(=O)c1ccccc1NC(=O)CSc1nc2c(c(=O)[nH]1)CCC2 | 8.6% (inactive)
CCCCCCCCCCOC(=O)Cn1c(COc2ccc(C)cc2)[n+](C)c2ccccc21 | 79.9% (active)
CC(C)(C)c1ccc(C(=O)N2CCN(CCNC(=O)C(=O)Nc3ccc(F)cc3)CC2)cc1 | -0.5% (inactive)
CCOc1ccc(OCC)c(NC(=O)CSc2nnc(Cn3cnc4ccccc43)n2C)c1 | 0.1% (inactive)
CC(CCc1ccccc1)NC(=O)COC(=O)c1ccc(F)cc1 (stereo not drawn) | 6% (inactive)
COC(=O)[C@@H](Cc1ccccc1)NC(=O)NCCc1ccccc1 | 2.5% (inactive)
COc1cc(NC(=O)C2CC(c3ccccc3O)=NO2)c(OC)cc1Cl (stereo not drawn) | -9.5% (inactive)
O=C(NCc1cccs1)c1ccc(Br)o1 | -0.6% (inactive)
CCN1CCN(CCNC(=O)c2ccc(/C=C3/Sc4ccccc4N(Cc4cccc(C)c4)C3=O)cc2)CC1 | 86.2% (active)
O=S(=O)(c1ccccc1)N(Cc1cccc(F)c1)c1ccccc1 | 65.4% (active)
CCN(CC)CCCC(C)n1c2nc(=O)[nH]c(=O)c-2nc2cc(Cl)ccc21 (stereo not drawn) | -0.7% (inactive)
Cc1ccc(S(=O)(=O)N2CCN(C(=O)c3cc(S(=O)(=O)N4CCOCC4)ccc3F)CC2)cc1 | -3% (inactive)
CNc1nc2c(C)cccn2c(=O)c1C=Nc1ccc(OC)cc1 | -1.8% (inactive)
COc1ccc(NC(=O)Cn2ncn3c(cc4ccccc43)c2=O)c(OC)c1OC | -1.7% (inactive)
COc1cccc(-c2sc3ccc(OC)cc3c2-c2ccc(OCCN3CCCCC3)cc2)c1 | 14.7% (inactive)
O=S(=O)(N/N=C\c1cccn1-c1ccccc1)c1ccc2ccccc2c1 | -0.4% (inactive)
Cc1ccc(C)c(S(=O)(=O)N2CCN(c3ncnc4sccc34)CC2)c1 | -10.6% (inactive)

Compound | inhibition
CCCCc1ccc(NC(=S)NCCCN2CCOCC2)cc1 | 67% (active)
CCCCC[C@H](C)N1C[C@@H](COCc2ccccc2)Oc2cc(N3CCC[C@@H]3CO)ccc2S1(=O)=O | 0.2% (inactive)
COc1ccccc1CC(NC(C)=O)C(=O)NC1CCN(C(=O)Nc2ccccc2Cl)CC1 (stereo not drawn) | 6.8% (inactive)
CC[C@@H]1CCCCc2ccccc2[C@@H](C(=O)C[C@H](O)CC(C)=O)OC1=O | -4.4% (inactive)
COc1ccccc1NS(=O)(=O)c1ccc(C)c(C(=O)NCC(c2ccco2)N(C)C)c1 (stereo not drawn) | 3.6% (inactive)
COc1ccc(S(=O)(=O)N2CCN(CC(=O)N3CCOCC3)CC2)cc1OC | -0.5% (inactive)
Cc1cccc(-n2c(Cc3cc(=O)[nH]c(=O)[nH]3)nnc2SCC(=O)Nc2cccc(C(F)(F)F)c2)c1 | -9.1% (inactive)
O=C(CCc1nnc2ccc(NCc3ccccc3Cl)nn12)NCC1CCN(C2CCCC2)C1 (stereo not drawn) | -2.5% (inactive)
CC1CCc2c(nc3ncnn3c2Nc2ccc(OC(F)(F)F)cc2)C1 (stereo not drawn) | -1.5% (inactive)
Cc1cccc(N(C)C(=O)c2cc(S(=O)(=O)N3CCCCC3)c[nH]2)c1 | -3.8% (inactive)
COc1ccc(-c2cc(NC=O)c3ncc(-c4cc(OC)c(OC)c(OC)c4)n3c2)c(OC)c1 | 28.6% (inactive)
O=[N+]([O-])/C=C/c1ccc2c(ccn2Cc2ccccc2)c1 | 79.9% (active)
COc1cccc(NC(=O)C2CCCN2C(=O)OCc2ccccc2)c1 (stereo not drawn) | -0.8% (inactive)
CC1CCC(NS(=O)(=O)c2ccc3c(c2)CC(=O)N3)CC1 (stereo not drawn) | -3.8% (inactive)
CCc1ccc(-c2cc3c(=O)n(CC(=O)NCCCN4CCN(Cc5ccccc5)CC4)nc(C)n3n2)cc1 | 57.5% (active)
CCc1ccc(NC(=O)CS(=O)CC(=O)NCCCc2ccccc2)cc1 (stereo not drawn) | -1.4% (inactive)
Cn1c(=O)c2c(n(Cc3ccccc3)c1=O)NC(=O)C2CC(=O)N1CCc2ccccc2C1 (stereo not drawn) | 5.7% (inactive)
CC(=O)N1C[C@@H](CO)[C@@H](N(C)C(=O)c2ccco2)C[C@H]1c1ccccc1 | -2% (inactive)
COc1ccc(S(=O)(=O)N2CCN(CC(=O)N3c4ccccc4CC3C)CC2)cc1OC (stereo not drawn) | 6.4% (inactive)
C=CCC[C@@H](CCCCC)OC(=O)/C=C/[C@@H](O)[C@H](O)C[C@H](O)CC=C | -9.1% (inactive)
CC(O)CN(Cc1ccc(Cl)cc1)CC(C)O (stereo not drawn) | 0.5% (inactive)
COc1ccc(CC(N)c2csc(NC(=O)Nc3ccc(C(C)C)cc3)n2)cc1 (stereo not drawn) | 67.4% (active)
